# Compound activity from PubChem BioAssay.
# aSyn 5UTR act = Activators via SNCA 5'UTR binding, MLPCN; activity score, % (tested at 7.5 µM), hits read low; alpha-synuclein 5'UTR reporter, activators screen; 300,000 compounds, 7.1% hits; AID 1814; in the data active = activity score below about -60%
# Starred values were filed as active, the others as inactive. Only a sample is shown.
SMILES,aSyn 5UTR act
N#CCSc1nc(-c2ccccc2)cs1,-75*
COc1cc(C)ccc1OCc1cc(C(=O)N2CCN(C)C[C@@H]2c2ccccc2)no1,-139*
COc1cc(NC(=O)c2ccc([N+](=O)[O-])o2)ccc1NC(=O)c1cccs1,-82*
Cc1cc(N(C)/N=C/c2ccccc2O)nc(-c2ccccc2O)n1,-97*
CCc1ccccc1NC(=O)Nc1ccc2c(c1)OCO2,-79*
N=c1oc2ccccc2cc1-c1nc(-c2ccccc2)cs1,-64*
Cc1ccc(N2CS(=O)(=O)/C(=C/N(C)C)C2=O)cc1,-108*
O=C(CSc1ccccc1)Nc1ccc2c(c1)OCO2,-125*
Cc1ccc(NC(=O)c2cc3c(s2)CCCC3)cc1,-193*
CCC(C)NC(=O)c1cc2cc3ccc(OC)cc3nc2s1 (stereo not drawn),-131*
O=C(/C=C/c1ccc2c(c1)OCCO2)c1ccccc1,-137*
Cc1ccc(-n2nc3ccc(NC(=S)NC(=O)/C=C/c4ccco4)cc3n2)cc1,-96*
CN(C)/C=C1\C(=O)N(c2ccc(Cl)cc2)CS1(=O)=O,-126*
O=C(O)c1cc(N/N=C/c2ccc(-c3ccccc3)cc2)ccc1Cl,-202*
Clc1ccccc1OCCCOc1cccc2cccnc12,-118*
O=C(/C=C/c1ccccc1)/C=C/c1ccccc1,-112*
COC(=O)c1sc2nc3c(cc2c1N)COC(C)(C)C3,-131*
Cc1c(O)c(=O)ccn1Cc1ccccc1,68
O=C(Nc1cccc(O)c1)c1ccc(C(F)(F)F)cc1,-166*
COc1ccc(/C=C/C(=O)c2ccc[nH]2)c(OC)c1OC,-194*
COc1ccc(OC(=O)NCCc2ccccc2)cc1,-134*
Cc1ccc(-c2nnc(-c3cccs3)o2)cc1,-93*
Cc1ccc(NC(=O)/C(C#N)=C/c2ccc(C)s2)c(C)c1,-92*
C=CCN1N=C(/C=C/c2ccc(OC)cc2)CCC1=O,-84*
CC(C)c1ccc(NC(=O)c2cccc(Br)c2)cc1,-174*
SMILES,aSyn 5UTR act
C=CCNc1ncnc2c1[nH]c1ccc(C)cc12,-184*
CCc1cc2c(=O)c(-c3nc(C)cs3)coc2cc1O,-145*
CCc1ccc2nc(NC(=O)c3ccc4c(=O)[nH]c(CN5CCOCC5)nc4c3)sc2c1,-107*
CCCC/C(=N\NC(=O)c1ccc(Br)o1)c1ccccc1,-69*
CCCC(=O)N(CCN1CCOCC1)c1nc2c(F)cc(F)cc2s1,-86*
COc1cccc(NC(=S)Nc2ccc(Br)cc2Cl)c1,-93*
COc1ccc(S(=O)(=O)Nc2ccccc2OC)cc1NC(=O)c1cc2ccccc2oc1=O,-159*
O=C(Nc1nnc(CCc2ccccc2)s1)c1cccc(F)c1,-103*
O=C(NCCCN1CCOCC1)c1cc(-c2cccs2)on1,-152*
O=C(/C=C/c1ccc([N+](=O)[O-])cc1)Nc1cccnc1,-150*
COc1ccc(CNc2nc3nc(C)c(Cl)c(C)n3n2)cc1,-65*
CC(=O)c1ccc(NC(=O)Cc2cccs2)cc1,-84*
O=C(Nc1ccc2c(c1)OCCO2)N1CCN(Cc2ccccc2)CC1,-66*
Clc1ccc(OCCSc2ncccn2)c(Br)c1,-114*
Fc1ccc(C[n+]2csc3ccccc32)cc1,-109*
Cc1ccc(C(=O)Nc2cccc(-c3ccc(N4CCOCC4)nn3)c2)cc1,-70*
O=C(CSc1nc2ccccc2[nH]1)c1ccccc1F,-162*
COc1ccc(C(=O)Nn2c(SCC(=O)N3CCC(C)CC3)nc3ccccc3c2=O)cc1,83
Cc1ccc(NC(=O)CSCc2ccco2)cc1,-130*
CN(C)c1ccc(C(=O)c2ccc(N(C)C)c(N)c2)cc1N,-74*
O=C(Nc1nccs1)c1ccc(COc2ccc(F)cc2)o1,-97*
Cc1ccc2nc(-c3ccccc3O)c(Nc3ccc4c(c3)OCCO4)n2c1,-65*
CC(C)c1cc(C(=O)NC2CCCCC2)no1,-148*
O=C(NCc1ccncc1)C(=O)Nc1nc2ccccc2s1,-72*
Cc1cc(NCCCn2ccnc2)n2ncc(-c3ccc(Cl)cc3)c2n1,60
SMILES,aSyn 5UTR act
O=C(Cc1ccc(Cl)cc1)Nc1ccc(-c2cc3ccccc3oc2=O)c(Cl)c1,96
N#C/C(=C1/CCCCCN1)c1nc2ccccc2s1,-73*
COc1ccc(C(=O)COc2ccccc2N2C(=O)C3C4C=CC(C4)C3C2=O)cc1 (stereo not drawn),-82*
C/C(=N\NC(=O)c1ccco1)c1ccc(-c2ccccc2)cc1,-126*
O=[N+]([O-])c1ccc(N/N=C/c2cccc(O)c2O)cc1,-170*
CCC(=NCCc1c(C)[nH]c2ccc(C)cc12)C1=C(O)CC(c2ccccc2)CC1=O (stereo not drawn),104
O=C1CN(C(=O)OCc2ccccc2)c2ccccc2N1,-89*
CCOC(=O)/C(=N/Nc1ccc(C)cc1)S(=O)(=O)c1ccc(Cl)cc1,-142*
CCSc1nnc(NC(=O)c2ccc(C)o2)s1,-72*
COc1ccc(-c2csc(-c3ccc(O)cc3)n2)cc1,-215*
COc1ccc(C(=O)Nn2c(SCc3cccc([N+](=O)[O-])c3)nc3ccccc3c2=O)cc1,66
COc1cccc(OCCNc2cc(N3CCOCC3)ccc2[N+](=O)[O-])c1,-78*
CCCC(=O)Nc1ccc2oc(-c3ccc(OC)c(Br)c3)nc2c1,-118*
O=C1C[C@H]2[C@H](CO)[C@@H](OC(=O)c3ccc(-c4ccccc4)cc3)C[C@H]2O1,-87*
O=C(c1cc2cc3ccc(Cl)cc3nc2o1)N1CCCCCC1,-95*
COc1ccc(-c2ccc3ccccc3n2)cc1OC,-171*
O=C(N/N=C/c1ccc(Cl)cc1)Nc1ccccc1,-170*
O=C(Nc1ccccc1C(=O)Nc1ccc2c(c1)OCO2)c1ccco1,-74*
CC1CC1c1ccc(/C=C(\C#N)C(=O)Nc2ccc(Cl)cc2)o1 (stereo not drawn),-328*
COc1ccc(C)cc1NC(=O)Nc1ccc(C(=O)N2CCCC2)cc1,-64*
CCOC(=O)c1c(-c2ccccc2)nc2ccc(C)cn12,-166*
CC1CCCN(c2ccc(C(=O)NCc3ccccc3)cn2)C1 (stereo not drawn),-103*
C(C#CCCCCCCCCC[n+]1ccccc1)#CCCCCCCCCC[n+]1ccccc1,73
C/C(N)=C(/C#N)C(=O)CSc1nnc(Nc2cccc(C)c2C)s1,-117*
CS(=O)(=O)Nc1cccc(-c2cnc3ccccc3n2)c1,-153*
SMILES,aSyn 5UTR act
CCOC(=O)Cc1c(C)nc2c(-c3ccccc3)c(-c3ccccc3)[nH]n2c1=O,-85*
c1ccc(CN2CCC(Nc3nc(-c4cccnc4)nc4ccccc34)CC2)cc1,-83*
O=C(Nc1ccc(NC(=O)c2ccccc2Cl)nc1)c1ccco1,-102*
COC(=O)c1ccc(N=NN2CCCCCC2)cc1,-134*
N=c1oc2ccccc2cc1-c1nc2ccccc2c(=O)[nH]1,-165*
Cn1cccc1C(=O)OCc1csc(-c2ccccc2)n1,-112*
CC(C)(C)c1ccc(OCc2ccc(C(=O)NN)o2)cc1,-107*
O=C(NC1CCCCC1)c1ccc([N+](=O)[O-])o1,-79*
Cc1cc2c([nH]c3ccccc32)c2c1OC(C)(C)C=C2,-204*
O=C(Nc1cccc([N+](=O)[O-])c1)c1ccn[nH]1,-106*
COc1cc(C(=O)Nc2nc3ccc(C)cc3s2)ccc1OCc1c(C)noc1C,-99*
Cc1cc(C)nc(N/N=C/c2ccccc2OCc2ccc(Cl)cc2)n1,-80*
O=C(NCc1ccco1)c1cc(-c2ccccc2)on1,-161*
CCc1sc(C(=O)Nc2cccc(C(C)=O)c2)cc1C,-77*
COC(=O)c1ccc(COc2ccc(C)cc2[N+](=O)[O-])o1,-130*
